tim23-1 inh – growth inhibitors of tim23-1 mutant yeast, primary screen, luminescence, uHTS | S. cerevisiae tim23-1 growth, BacTiter-Glo luminescence, 24 h | inhibition, % at 20 µM | 1.3% of 330,000 active;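 active = growth inhibition of the mutant yeast at or above 50%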;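 note: temperature-sensitive mutant grown at 25 °C; plate controls were DMSO-treated mutant yeast for no effect and medium wells lacking yeast for full effect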
tim10-1 inh – growth inhibitors of tim10-1 mutant yeast, primary screen, luminescence, uHTS; S. cerevisiae tim10-1 ts strain growth, BacTiter-Glo, 24 h; inhibition, % at 20 µM; 2.2% of 330,000 active; AID 463190, 2010;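 active = inhibition of at least 40%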;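 note: mutant grown at 25 °C; 0% = DMSO wells with yeast and 100% = wells holding no yeast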
TIM10 inh – growth inhibitors of isogenic TIM10 control yeast, primary screen, counter-screen for tim10-1 yeast inhibitor project, luminescence, uHTS | AID 463195, 2010 | S. cerevisiae TIM10 strain growth, BacTiter-Glo luminescence, 24 h | 1.4% of 330,000 active | inhibition, % at 10 µM;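 active = inhibition of 40% or more at the single tested concentration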;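 note: wild-type TIM10 isogenic control strain grown at permissive 25 °C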
PfHsp90 set2 – growth inhibition of PfHsp90-expressing yeast, primary screen, antimalarial PfHsp90 inhibitor project, S. cerevisiae, BacTiter-Glo luminescence, single point, set 2; inhibition, % at 9.4 µM; BacTiter-Glo ATP, 48 h; yeast lacking PDR1 and PDR3 efflux regulators; AID 504621, 2011; 0.32% of 310,000 active;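 active = every replicate shows inhibition above about 80%, whatever the replicate mean, limit read from the data; inconclusive = mean inhibition reaches the set limit but some replicate falls short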;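 note: 0% = DMSO neutral controls and 100% = 20 µM radicicol positive controls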
NALP3 yeast inh – NALP3 inflammasome inhibitors in reconstituted yeast, primary screen, luminescence, uHTS; Yeast reconstituted NLRP3/ASC/caspase-1, beta-gal luminescence, 24 h; inhibition, % at 10 µM; 0.39% of 330,000 active; AID 2825, 2010;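 active = inhibition of 50% or more; inactive = inhibition below 50%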;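 note: plate controls were induced DMSO wells for no effect and uninduced yeast grown without galactose for full effect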
tim10-1 confirm – growth inhibitors of tim10-1 mutant yeast, confirmation, single concentration, luminescence, S. cerevisiae. shares compounds with tim10-1 inh. S. cerevisiae tim10-1 ts strain growth, BacTiter-Glo, 24 h. inhibition, % at 20 µM. 56% of 7,400 active. AID 463213, 2010;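 active = inhibition of yeast growth at or above a set limit in either of two repeat tests at 20 µM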;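 note: tim10-1 mutant grown at permissive 25 °C to find synthetic lethal compounds; 0% = DMSO yeast wells and 100% = medium wells without yeast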
TIM10 conf – growth inhibitors of wild-type TIM10 yeast, confirmation, counter-screen for tim10-1 synthetic lethality project, single concentration, luminescence, S. cerevisiae; S. cerevisiae tim10 strain growth, BacTiter-Glo luminescence, 24 h; shares compounds with TIM10 inh; inhibition, % at 10 µM; 63% of 4,600 active; AID 463215, 2010;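 active = inhibition of yeast growth at or above a set limit in either of two replicates at 10 µM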;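 note: this counterscreen used the strain with wild-type TIM10; 0% = yeast with DMSO and 100% = medium wells lacking yeast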
tim23-1 conf – tim23-1 mutant yeast growth inhibitors, confirmation, luminescence, single concentration; shares compounds with tim23-1 inh; S. cerevisiae tim23-1 growth, BacTiter-Glo luminescence, 24 h; inhibition, % at 20 µM; 83% of 4,400 active; AID 463218, 2010;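 active = inhibition above about 39% in either of two replicate wells at 20 µM, limit read from the data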;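 note: temperature-sensitive tim23-1 mutant grown at 25 °C; 0% = DMSO wells with yeast and 100% = medium wells without yeast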
* marks the source's active call; other numbers are inactive results; u = inconclusive; x = no result given; + = active, no number. Most compounds without a hit are left out; they make up all but 3.7% or so of the library.

SMILES	tim23-1 inh	tim10-1 inh	TIM10 inh	PfHsp90 set2	NALP3 yeast inh	tim10-1 confirm	TIM10 conf	tim23-1 conf
CN(C)c1ccc(/C=C/[N+](=O)[O-])cc1	46	12	2	-23	11	x	x	x
CCC1=Nc2cc(C(=O)N3CCC4(CC3)OCCO4)ccc2Sc2ccc(C)cc21	10	11	6	0	5	x	x	x
O=C1/C(=C\c2cccnc2)N2CCC1CC2	20	14	18	-8	17	x	x	x
O=c1cccc2n1CC1CC2CN(c2ncnc3c2cnn3-c2ccc(Cl)cc2)C1 (configuration not stated)	35	40	44*	-7	0	x	10	x
Cn1cnc(CCN)c1	3	22	40*	-18	7	x	23	x
CNc1ccc2oc(C[C@H]3O[C@@]4(CC[C@H]3C)O[C@H]([C@H](C)C(=O)c3ccc[nH]3)[C@H](C)C[C@H]4C)nc2c1C(=O)O	54*	56*	-20	111*	22	29	x	37
CCCCCCCCn1sccc1=O	65*	-129	54*	+	8	x	58*	-92
NP(=O)(Oc1ccc(Cl)cc1)Oc1ccc(Cl)cc1	12	18	5	29	40	x	x	x
CCOC(=O)C(O)(c1ccc(N(C)C(=O)COc2ccccc2)cc1)C(F)(F)F (configuration not stated)	14	18	-2	-9	11	x	x	x
C=CCN1C(=O)/C(=C\c2ccc(N3CCOCC3)o2)C(=O)NC1=S	9	9	5	4	26	x	x	x
ClC1=C(Cl)C2(Cl)C3C(Cl)C=CC3C1(Cl)C2(Cl)Cl (configuration not stated)	14	3	-5	-24	30	x	x	x
Cc1cc([N+](=O)[O-])c2ccccc2[n+]1[O-]	79*	68*	87*	108*	40	61*	87*	64*
CCC(CO)(C(=O)OC1CC2CCC(C1)N2C)c1ccccc1 (configuration not stated)	-8	5	-1	-1	14	x	x	x
O=c1[nH]c(O)c(/C=C2/C=CC(c3cc(Cl)ccc3Cl)=N2)c(=O)[nH]1	54*	32	52*	-11	0	x	52*	59*
C=C(C)C(Cc1c(OC)ccc(C(=O)/C=C/c2ccc(O)cc2)c1O)OO (configuration not stated)	75*	44*	46*	x	45	65*	69*	76*
Cc1nc2c(=O)n(C)c(=O)nc-2n(C)n1	54*	42*	24	7	26	22	x	63*
CCC(=NCc1cccnc1)c1c(O)n(C2CCCCC2)c(=O)[nH]c1=O	16	32	13	-3	7	x	x	x
C[N+](C)(C)CCc1ccc(O)cc1	-16	-10	0	0	5	x	x	x
Cc1cc(C=C2C(=O)NC(=S)NC2=O)c(C)n1C1CCCC1	55*	38	46*	-10	20	x	45*	55*
CCC1CN1P(=S)(N1CC1CC)N1CC1CC (configuration not stated)	x	x	x	7	x	x	x	x
O=C(c1cccs1)c1cn(Cc2ccccc2Cl)c2ccccc12	14	24	18	6	3	x	x	x
O=C1/C(=C\c2ccc(Cl)c(Cl)c2)N2CCC1CC2	52*	42*	11	-4	18	23	x	35
Cc1ccccc1Cc1c(C)nc2nc(SCC(=O)N3CCC4(CC3)OCCO4)nn2c1C	13	15	7	10	17	x	x	x
Clc1ccc(C(c2ccc(Cl)cc2)n2cc[n+](CC(OCc3ccc(Cl)cc3Cl)c3ccc(Cl)cc3Cl)c2)cc1 (configuration not stated)	88*	93*	85*	107*	22	90*	-9	77*
O=C1NC(=O)C(=Cc2ccc(-c3ccc(Cl)cc3)o2)C(=O)N1	54*	45*	20	23	10	8	x	55*
SMILES	tim23-1 inh	tim10-1 inh	TIM10 inh	PfHsp90 set2	NALP3 yeast inh	tim10-1 confirm	TIM10 conf	tim23-1 conf
CCOC(=O)C(O)(c1ccc(N(C)C(=O)c2ccc(Cl)c(Cl)c2)cc1)C(F)(F)F (configuration not stated)	13	13	-16	-18	11	x	x	x
O=C1NC(=O)C(=Cc2ccc(-c3ccc(S(=O)(=O)N4CCOCC4)cc3)o2)C(=O)N1	-13	16	-1	-5	18	x	x	x
CCOC(=O)C(O)(c1ccc(NC(=O)c2ccc(Cl)c(Cl)c2)cc1)C(F)(F)F (configuration not stated)	57*	43*	39	-9	22	34*	x	50*
CN(C)C(=O)O/N=C(\N)COc1ccc(C(C)(C)C)cc1	59*	14	73*	13	6	x	81*	54*
CCC(=NCc1ccco1)c1c(O)n(C2CCCCC2)c(=O)[nH]c1=O	42	34	40*	8	6	x	24	x
O=C1C(=O)c2ccccc2-c2ccccc21	77*	85*	92*	u	28	85*	98*	77*
COC(=O)c1cccc(NC(=O)N2C[C@H]3C[C@@H](C2)c2cccc(=O)n2C3)c1	-12	-20	-6	5	11	x	x	x
O=P(Nc1cccnc1)(Oc1ccccc1Cl)Oc1ccccc1Cl	15	-48	-20	51	20	x	x	x
CCOC(=O)c1ccc(N2C(=O)CC(N3CCC(C#N)(c4ccccc4)CC3)C2=O)cc1 (configuration not stated)	42	38	42*	12	7	x	33*	x
CC(C)=CCc1c(O)cc2c(c1O)C(=O)CC(c1ccc(O)cc1)O2 (configuration not stated)	60*	54*	46*	59	5	35*	57*	59*
COc1cc(OC)c(OC)cc1CNCCc1ccc2c(c1)OCO2	-17	-17	-6	-11	31	x	x	x
Cc1ccc2cc(C=C(C#N)C#N)c(Cl)nc2c1	80*	48*	46*	11	14	31*	-8	76*
CSCc1nnc2n1-c1ccc(Cl)cc1C(c1ccccc1)=NC2	-6	-3	7	-13	7	x	x	x
